Experiments:
Experiment in all cases: protein domain microarray probed with biotinylated miRNA; Domain array: 20 mM Tris-HCl pH 7.4, 200 mM KCl, 0.2 mM EDTA, 0.05% NP40, 2 ug/ul heparin, overnight 4 C. ORF array: PBS pH 7.0 with RNase inhibitor, 100 ng RNA; high values mean tight binding
Settings in all cases: ssRNA
hnRNP-A2/B1 = hnRNP-A2/B1 (Homo sapiens, UniProt P22626)
DAZAP1 = biological target: T1, DAZAP1 (Homo sapiens, UniProt Q96EP5)
T1 sequence: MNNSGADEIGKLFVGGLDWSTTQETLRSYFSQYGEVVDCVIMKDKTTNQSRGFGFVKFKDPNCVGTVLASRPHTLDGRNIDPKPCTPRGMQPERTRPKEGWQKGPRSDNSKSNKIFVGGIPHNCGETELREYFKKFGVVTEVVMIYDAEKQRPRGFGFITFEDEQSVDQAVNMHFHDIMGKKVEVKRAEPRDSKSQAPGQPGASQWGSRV

ELAVL2 = ELAVL2 (Homo sapiens, UniProt Q12926)
ELAVL2, sequence (Q12926 20-359): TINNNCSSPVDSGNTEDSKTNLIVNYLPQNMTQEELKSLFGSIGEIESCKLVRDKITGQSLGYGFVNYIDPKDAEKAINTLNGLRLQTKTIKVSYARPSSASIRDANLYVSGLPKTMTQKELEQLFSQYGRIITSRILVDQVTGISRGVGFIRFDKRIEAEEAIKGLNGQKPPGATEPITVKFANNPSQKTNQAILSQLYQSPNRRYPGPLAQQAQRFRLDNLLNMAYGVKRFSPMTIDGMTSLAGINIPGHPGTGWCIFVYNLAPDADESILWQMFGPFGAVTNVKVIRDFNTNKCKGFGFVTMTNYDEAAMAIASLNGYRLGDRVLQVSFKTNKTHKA

CPEB2 = biological target: T2, CPEB2 (Homo sapiens, UniProt Q7Z5Q1)
T2 sequence: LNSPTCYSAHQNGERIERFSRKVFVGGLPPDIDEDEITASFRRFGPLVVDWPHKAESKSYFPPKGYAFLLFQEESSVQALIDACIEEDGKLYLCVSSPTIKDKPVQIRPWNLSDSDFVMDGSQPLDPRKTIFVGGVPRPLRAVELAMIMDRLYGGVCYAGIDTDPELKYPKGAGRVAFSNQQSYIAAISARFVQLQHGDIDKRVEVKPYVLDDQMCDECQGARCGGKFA

hnRNP-C1/C2 = hnRNP-C1/C2 (Homo sapiens, UniProt P07910)
hnRNP-C1/C2, sequence (P07910 1-110): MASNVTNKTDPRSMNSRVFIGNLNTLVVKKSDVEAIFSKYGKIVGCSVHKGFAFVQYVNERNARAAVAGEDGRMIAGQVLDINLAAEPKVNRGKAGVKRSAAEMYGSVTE

CELF6(3) = CELF6(3) (Homo sapiens, UniProt Q96J87)
CELF6(3), sequence (Q96J87 372-481): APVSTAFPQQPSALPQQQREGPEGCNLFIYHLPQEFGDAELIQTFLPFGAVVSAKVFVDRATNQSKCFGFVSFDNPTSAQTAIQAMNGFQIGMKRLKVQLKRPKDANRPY

Matrin-3 = biological target: T3, Matrin-3 (Homo sapiens, UniProt P43243)
T3 sequence: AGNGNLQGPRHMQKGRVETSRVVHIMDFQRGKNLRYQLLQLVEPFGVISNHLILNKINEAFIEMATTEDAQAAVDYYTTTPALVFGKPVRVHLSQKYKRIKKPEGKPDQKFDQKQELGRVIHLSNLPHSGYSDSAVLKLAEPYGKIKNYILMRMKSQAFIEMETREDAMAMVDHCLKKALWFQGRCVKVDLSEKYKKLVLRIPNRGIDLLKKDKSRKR

PABP3 = PABP3 (Homo sapiens, UniProt Q9H361)
PABP3, sequence (Q9H361 1-390): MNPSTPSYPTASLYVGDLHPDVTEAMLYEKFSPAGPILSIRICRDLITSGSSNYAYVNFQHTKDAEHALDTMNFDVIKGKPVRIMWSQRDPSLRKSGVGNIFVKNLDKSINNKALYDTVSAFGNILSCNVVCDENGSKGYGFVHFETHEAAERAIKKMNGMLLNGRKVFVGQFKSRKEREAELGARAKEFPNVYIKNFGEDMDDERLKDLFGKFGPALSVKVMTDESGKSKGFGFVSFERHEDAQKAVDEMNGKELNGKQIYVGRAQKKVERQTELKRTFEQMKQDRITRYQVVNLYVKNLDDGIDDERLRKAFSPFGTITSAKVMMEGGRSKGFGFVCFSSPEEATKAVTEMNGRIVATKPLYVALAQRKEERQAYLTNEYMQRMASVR

ZCRB1 = ZCRB1 (Homo sapiens, UniProt Q8TBF4)
ZCRB1, sequence (Q8TBF4 1-110): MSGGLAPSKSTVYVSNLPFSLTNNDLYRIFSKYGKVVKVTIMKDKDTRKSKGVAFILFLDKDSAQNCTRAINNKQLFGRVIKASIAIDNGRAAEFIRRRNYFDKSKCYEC

HNRPLL = biological target: T4, HNRPLL (Homo sapiens, UniProt Q8WVV9)
T4 sequence: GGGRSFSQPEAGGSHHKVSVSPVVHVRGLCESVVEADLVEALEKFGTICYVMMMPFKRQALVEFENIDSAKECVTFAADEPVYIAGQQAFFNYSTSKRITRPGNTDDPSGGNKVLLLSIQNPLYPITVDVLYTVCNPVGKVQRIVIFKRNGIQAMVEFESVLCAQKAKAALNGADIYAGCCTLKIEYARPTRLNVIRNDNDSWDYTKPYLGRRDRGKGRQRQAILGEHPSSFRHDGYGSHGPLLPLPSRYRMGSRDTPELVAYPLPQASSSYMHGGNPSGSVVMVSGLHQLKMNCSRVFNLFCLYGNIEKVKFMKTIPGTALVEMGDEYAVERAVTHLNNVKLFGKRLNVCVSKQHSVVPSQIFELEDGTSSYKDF

hnRNP-A2/B1, sequence (P22626 1-210): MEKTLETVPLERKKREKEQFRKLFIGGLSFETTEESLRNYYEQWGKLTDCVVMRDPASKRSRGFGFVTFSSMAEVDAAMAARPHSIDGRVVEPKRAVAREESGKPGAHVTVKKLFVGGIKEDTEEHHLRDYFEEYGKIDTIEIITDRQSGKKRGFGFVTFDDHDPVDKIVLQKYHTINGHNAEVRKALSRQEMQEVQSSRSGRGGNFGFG

Row | Sequence | binding signal (hnRNP-A2/B1) [fluorescence intensity] | binding signal (DAZAP1) [fluorescence intensity] | binding signal (ELAVL2) [fluorescence intensity] | binding signal (CPEB2) [fluorescence intensity] | binding signal (hnRNP-C1/C2) [fluorescence intensity] | binding signal (CELF6(3)) [fluorescence intensity] | binding signal (Matrin-3) [fluorescence intensity] | binding signal (PABP3) [fluorescence intensity] | binding signal (ZCRB1) [fluorescence intensity] | binding signal (HNRPLL) [fluorescence intensity]
1 | AGAGGUAGUAGGUUGCAUAGUU | 3610 ± 47.7 | 3900 ± 300 | 1660 ± 45 | 65.7 ± 16.8 | 406 ± 24 | 608 ± 73.6 | 201 ± 2.89 | 119 ± 10.5 | 1460 ± 22.6 | 123 ± 7.11
2 | UGAGGUAGUAGGUUGUAUAGUU | 1499 ± 4.81 | 1600 ± 139 | 608.35 ± 0.587 | 42.8 ± 2.43 | 244.2 ± 0.382 | 282 ± 110 | 69.3 ± 9.98 | 31.2 ± 7.62 | 602 ± 7.03 | 
3 | UGAGGUAGUAGGUUGUGUGGUU | 2240 ± 7.74 | 2560 ± 130 | 1370 ± 72.6 | 108 ± 11.6 | 742.6 ± 1.1 | 653 ± 52 | 496.54 ± 0.269 | 334 ± 26 | 1440 ± 63.3 | 120 ± 20.3
4 | UAGCUUAUCAGACUGAUGUUGA | 255 ± 27.4 | 717 ± 152 | 653 ± 28.8 | 118 ± 118 | 162 ± 10.4 | 42.1 ± 8.05 | 38.7 ± 15.4 |  | 189 ± 14.5 | 
5 | CAGUGCAAUGAUGAAAGGGCAU | 2236 ± 9.55 | 1540 ± 260 | 965 ± 66.1 | 35.7 ± 11 | 146 ± 4.99 | 151 ± 17.8 | 116 ± 6.43 | 60.5 ± 8.1 | 824 ± 79.4 | 68.7 ± 5.11
6 | UGAGGUAGUAGGUUGUAUGGUU | 2642 ± 18.6 | 2980 ± 146 | 1210 ± 62.5 | 66.6 ± 14.3 | 636.15 ± 0.594 | 628 ± 29.6 | 251.8 ± 1.32 | 211 ± 6.4 | 1150 ± 9.06 | 97.4 ± 6.78

— paper PMC11574364
